Each structure is given as a SMILES string. Inconclusive results are not listed. A number with no mark means an inactive call. The source made the active and inactive calls. The call rests on the fitted dose curve; in most records, active means well fitted cell-killing curve with a large enough effect; inconclusive means small, poorly fitted or top-dose-only effect; inactive means no such curve, though single readings can be large or run the other way. Starred links: 1 amine or outer side, 2 acyl side, 3 side chain; linkers in the order of their positions; H or OH if unused. Positions of bridges follow the written chain, without caps; N, C: chain ends. Non-standard residues stand in square brackets, D forms with d. Residues, ends and D or L forms follow the SMILES beside them. Chains are numbered I, II in the order given. *: point of attachment. Actinocin(9to1) = Cc1c2oc3c(C)ccc(C(=O)[*:1])c3nc-2c(C(=O)[*:2])c(N)c1=O; NMeV = CN[CH](C(=O)O)C(C)C; Cbz = O=C(OCc1ccccc1)*; Sar = CNCC(=O)O
Potency means the concentration at half of the fitted maximal effect.

The nature of this assay: qHTS of pediatric cancer cell lines to identify multiple opportunities for drug repurposing: Confirmatory screen for Rh41 cells (AID 1347123).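 Further: 48 h compound exposure; nearly all actives have a fitted effect of over 60% in size.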 The note with it: Rh41 rhabdomyosarcoma cells, viability/cytotoxicity qHTS; series mostly up to 45.9 µM; activity change, negative = cytotoxic: at the top concentration. The text has this:
Drug repurposing or repositioning has been offered as a strategy for drug development in oncology programs. This approach has special potential for childhood cancers and other rare or orphan diseases, where the expected return on new drug development has been a disincentive to pharmaceuticals.
In this project we exploit the poly-pharmacology of drugs to discover new indications via phenotypic screening of a panel of 19 well-characterized cell lines derived from solid tumors seen in children and adolescents. The goal is to identify approved drugs with previously unrecognized anticancer properties that has the potential to reveal new mechanisms and biological processes involved in carcinogenesis or drug resistance. We employed a titration-based paradigm (quantitative high-throughput screening or qHTS), where all compounds were tested at multiple concentrations for their effect on cell viability. Concentration-response curves (CRCs) were derived directly from the primary screen, and both potency and efficacy values were used to identify compounds with robust bioactivity profiles. We screened the NIH Chemical Genomics Center (NCGC) Pharmaceutical Collection (NPC) and Mechanism Interrogation Plate (MIPE) small molecule collections of approved and investigational compounds against these cell lines; and measured metabolically active cells after 48 hours of compound treatment as a proxy for cell viability.
Assay Submitter: Nathalia J. Martinez, National Center for Advancing Translational Sciences, National Institutes of Health, Rockville, MD, USA; email: natalia.martinez@nih.gov
[1] Shen, M et al. Quantitative high-throughput phenotypic screening of pediatric cancer cell lines identifies multiple opportunities for drug repurposing. Oncotarget 2017 Dec 19;9(4):4758-4772. PMID 29435139.
The cells were obtained from University of North Carolina (UNC), Pediatric Preclinical Testing Program (PPT), and Coriell Institute (CI).
qHTS cell viability assay:
Cells were assayed in growth media at a density of 500-1,000 cells/well. Five microliters of cells were dispensed into 1,536-well, white, solid-bottom, TC-treated plates (Greiner Bio One) using a multidrop dispenser and incubated at 37 degrees C, 5% CO2, under a humidified atmosphere for 5 hours. Twenty-three nanoliters of compounds and controls (neutral control DMSO or positive control bortezomib at final concentration of 2.3 µM) were subsequently transferred by Kalypsys pintool. For primary screens, the MIPE collection was tested at 11-point dilutions (final concentrations range from 0.78 nM to 46 µM) and the NPC collection at 8-point dilutions (final concentrations range from 0.59 nM to 46 µM). Compounds tested in follow-up screens were assayed at 11-point dilutions. Cells were incubated for 48 hours, followed by addition of 3 µL of CellTiter-Glo (Promega). After a 15 min incubation at room temperature, samples were analyzed for luminescence intensity using a ViewLux High-throughput CCD imager equipped with clear filters.
As for `CC1(C)O[C@@H]2C[C@H]3[C@@H]4CCC5=CC(=O)C=C[C@]5(C)[C@@H]4[C@@H](O)C[C@]3(C)[C@]2(C(=O)CO)O1`, the “activity change, negative = cytotoxic” value was 3.8%.
As to `COc1cc([C@@H]2c3cc4c(cc3[C@@H](O[C@@H]3O[C@@H]5CO[C@@H](c6cccs6)O[C@@H]5[C@H](O)[C@@H]3O)[C@H]3COC(=O)[C@H]23)OCO4)cc(OC)c1O`, the Potency was 585 nM (active).
On the same count and under the same terms, with `CCS(=O)(=O)Nc1ccc2[nH]c(O)c(C(=Nc3ccc(CN4CCCCC4)cc3)c3ccccc3)c2c1` the figure was 522 nM (active).
Regarding `Cc1[nH]c(C=C2C(=O)Nc3ccccc32)c(C)c1CCC(=O)O`, the “activity change, negative = cytotoxic” value was 23.6%.
Take `CC(C)C[C@@H](C=O)NC(=O)[C@H](CC(C)C)NC(=O)[C@H](CC(C)C)NC(=O)OCc1ccccc1` (Cbz-Leu-Leu-Leu-aldehyde): the Potency was 1170 nM (active).
Still for that read-out and setting: with `Cc1c2oc3c(C)ccc(C(=O)NC4C(=O)NC(C(C)C)C(=O)N5CCCC5C(=O)N(C)CC(=O)N(C)C(C(C)C)C(=O)OC4C)c3nc-2c(C(=O)NC2C(=O)NC(C(C)C)C(=O)N3CCCC3C(=O)N(C)CC(=O)N(C)C(C(C)C)C(=O)OC2C)c(N)c1=O` (stereo not given) (I: TVP[Sar][NMeV] / II: TVP[Sar][NMeV]; ester I:1-I:C, II:1-II:C; linker I:N-II:N via Actinocin(9to1); configuration not given here) the figure was 18.5 nM (active); with `COc1cc(OC)c(C=CS(=O)(=O)Cc2ccc(OC)c(NCC(=O)O)c2)c(OC)c1`, 293 nM (active); with `O=C(O)c1ccc(Nc2ncc3c(n2)-c2ccc(Cl)cc2C(c2c(F)cccc2F)=NC3)cc1`, 2330 nM (active).
On the same count and under the same terms, to `Cn1cc(-c2cnn3c(N)c(Br)c([C@H]4CCCNC4)nc23)cn1` belongs 23300 nM (active); to `COc1ccc(Nc2cc(-c3cnc(N)nc3)nc(N3CCOCC3)n2)cn1`, 4140 nM (active).
The same measure, in the same setting: with `C[N+](C)([O-])CCNc1ccc(NCC[N+](C)(C)[O-])c2c1C(=O)c1c(O)ccc(O)c1C2=O` the figure was 18500 nM (active); with `FC(F)c1nc2ccccc2n1-c1nc(N2CCOCC2)nc(N2CCOCC2)n1`, 2930 nM (active); with `C=CC(=O)Nc1cccc(Nc2nc(NC3CCC(N(C)C)CC3)nc3c2ncn3C(C)C)c1` (stereo not given), 414 nM (active).
In the case of `C[C@@]12C(=O)OC(=O)[C@@]1(C)C1CCC2O1`, the Potency is 1850 nM (active).
On the same count and under the same terms, with `CNC(=O)c1ccc(Nc2cc(Nc3ccccc3S(=O)(=O)C(C)C)c3cc[nH]c3n2)nc1` the figure was 5850 nM (active).
The same measure, in the same setting: with `CC(C=CC1=C(C)CCCC1(C)C)=CC=CC(C)=CC(=O)Nc1ccc(O)cc1` the figure was 5370 nM (active).
For `CC[C@]12C=CCN3CC[C@@]4(c5cc([C@@]6(C(=O)OC)C[C@H]7C[C@@H](C(C)(F)F)CN(Cc8c6[nH]c6ccccc86)C7)c(OC)cc5N(C)[C@H]4[C@@](O)(C(=O)OC)[C@H]1OC(C)=O)[C@@H]32`, the Potency was 3690 nM (active).
In the case of `CCCCC(=O)O[C@]1(C(=O)CO)[C@@H](C)C[C@H]2[C@@H]3CCC4=CC(=O)C=C[C@]4(C)[C@@]3(F)[C@@H](O)C[C@@]21C`, the “activity change, negative = cytotoxic” value was -19.9%.
`CC(C)NC[C@@H](C(=O)N1CCN(c2ncnc3c2[C@H](C)C[C@H]3O)CC1)c1ccc(Cl)cc1`: the Potency is 737 nM (active).
Same read-out and setting: with `O=C(C=CC#Cc1cccc(NS(=O)(=O)c2ccccc2)c1)NO` the figure was 1650 nM (active).
`CCOC(=O)N1CCN([N+]([O-])=NOc2ccc([N+](=O)[O-])cc2C#N)CC1`: the Potency was 18500 nM (active).
Same read-out and setting: with `Cc1nc(NC(=O)N2CCC[C@@H]2C(N)=O)sc1-c1ccnc(C(C)(C)C(F)(F)F)c1` the figure was 2610 nM (active).
Still for that read-out and setting: to `CC(C)C[C@H](NC(=O)[C@@H](NC(=O)c1cccc(-c2ccccc2)n1)[C@@H](C)O)B(O)O` belongs 73.7 nM (active); to `CCN(CC)CCNC(=O)c1c(C)[nH]c(C=C2C(=O)Nc3ccc(F)cc32)c1C`, 7590 nM (active); to `Cc1cnc(Nc2ccc(N3CCN(C)CC3)cc2)nc1Nc1cccc(S(=O)(=O)NC(C)(C)C)c1`, 3290 nM (active).
Still for that read-out and setting: to `C=CC(=O)N1CCc2ccc(-n3c(=O)ccc4cnc5ccc(-c6cnn(C)c6)cc5c43)cc21` belongs 8270 nM (active).
Take `CCOc1cc2ncc(C#N)c(Nc3ccc(OCc4ccccn4)c(Cl)c3)c2cc1NC(=O)C=CCN(C)C`: the Potency was 2930 nM (active).
Regarding `C=C1C(=CC=C2CCC[C@]3(C)[C@@H]([C@H](C)CCCC(C)(C)O)CC[C@@H]23)C[C@@H](O)C[C@@H]1O`, the “activity change, negative = cytotoxic” value was -21.5%.
Turning to `COc1cc(O)c2c(c1)C1OC1C[C@H](O)[C@H](O)C(=O)C=CC[C@H](C)OC2=O` (stereo not given in full), the Potency is 165 nM (active).
With `C#CCC(Cc1cnc2nc(N)nc(N)c2n1)c1ccc(C(=O)N[C@@H](CCC(=O)O)C(=O)O)cc1` (stereo not given in full), the “activity change, negative = cytotoxic” value is 9.81%.
For the molecule `CC(=O)[C@]1(O)Cc2c(O)c3c(c(O)c2[C@@H](O[C@H]2C[C@H](N)[C@@H](O)[C@H](C)O2)C1)C(=O)c1ccccc1C3=O`, the Potency was 329 nM (active).
The same measure, in the same setting: with `COc1ccc(C=Cc2cc(OC)c(OC)c(OC)c2)cc1NC(=O)[C@H](N)CO` the figure was 104 nM (active).
Same read-out and setting: with `COC(=O)C1C2CC3c4[nH]c5cc(OC)ccc5c4CCN3CC2CC(OC(=O)c2cc(OC)c(OC)c(OC)c2)C1OC` (stereo not given) the figure was 11700 nM (active); with `CN[C@@H]1C[C@H]2O[C@@](C)([C@H]1OC)n1c3ccccc3c3c4c(c5c6ccccc6n2c5c31)C(=O)N[C@H]4O`, 1040 nM (active).
Take `O=C(C=CC=Cc1ccc2c(c1)OCO2)N1CCCCC1`: the “activity change, negative = cytotoxic” value is -8.9%.
With `CC(C(C)N1CC(=O)NC(=O)C1)N1CC(=O)NC(=O)C1` (stereo not given), the “activity change, negative = cytotoxic” value is -13%.
On to `CC(C)C[C@H](NC(=O)CNC(=O)c1cc(Cl)ccc1Cl)B1OC(=O)CC(CC(=O)O)(C(=O)O)O1` (stereo not given in full), for which the Potency was 233 nM (active).
The same measure, in the same setting: with `O=C1NCCc2[nH]c(-c3ccncc3)cc21` the figure was 2330 nM (active); with `Oc1cc(-c2nc(-c3ccccc3)[nH]c2-c2ccncc2)ccc1Cl`, 16500 nM (active).
As for `O=C1c2c(O)cccc2[C@@H]([C@@H]2O[C@H](CO)[C@@H](O)[C@H](O)[C@H]2O)c2cc(CO)cc(O)c21`, the “activity change, negative = cytotoxic” value is -7.06%.

(Values after PubChem BioAssay (NCATS).)
